Luciferase inh = inhibitors of firefly (Photinus pyralis) luciferase | purified P. pyralis luciferase, luminescence, biochemical | Potency, µM (series often up to 115 µM), usual class: inhibitors | 76,000 tested, 2.5% active; note: nearly all actives have a fitted effect of over 65% in size
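Biochemical qHTS: compound (6-point titration) added to 10uM D-luciferin plus 10uM ATP in Tris acetate pH 7.5 buffer with Mg, Tween-20 and BSA, then purified enzyme at 10nM; light output imaged.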
HEK cytotox = kills HEK 293 cells. HEK 293 viability, ATP luminescence (CellTiter-Glo), 48-72 h. Potency, µM (series often up to 115 µM), without a hit: top-dose activity change, negative = cytotoxicity, hits mostly inhibitors. AID 1345083. 94,000 tested, 6.6% active; note: nearly all actives have a fitted effect of over 60% in size
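HEK 293 seeded at 250 cells/well receive compound via pintool. After 48 or 72 hr at 37 degree Celsius, 5% CO2 and 95% humidity, CellTiter-Glo is dispensed and luminescence read following 10 min at room temperature.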
NPR1 antag = antagonists of human natriuretic peptide receptor Npr1 | P16066 | HEK293 hNpr1 GloSensor cGMP, ANP-stimulated luminescence | Potency, µM (series often up to 46.3 µM), for inactives: at the highest dose activity change, negative = inhibition, actives largely listed as inhibitors | 76,000 tested, 1.6% active; calls by dose curve; note: nearly all actives have a fitted effect of over 60% in size
Target sequence (P16066 whole entry, looked up): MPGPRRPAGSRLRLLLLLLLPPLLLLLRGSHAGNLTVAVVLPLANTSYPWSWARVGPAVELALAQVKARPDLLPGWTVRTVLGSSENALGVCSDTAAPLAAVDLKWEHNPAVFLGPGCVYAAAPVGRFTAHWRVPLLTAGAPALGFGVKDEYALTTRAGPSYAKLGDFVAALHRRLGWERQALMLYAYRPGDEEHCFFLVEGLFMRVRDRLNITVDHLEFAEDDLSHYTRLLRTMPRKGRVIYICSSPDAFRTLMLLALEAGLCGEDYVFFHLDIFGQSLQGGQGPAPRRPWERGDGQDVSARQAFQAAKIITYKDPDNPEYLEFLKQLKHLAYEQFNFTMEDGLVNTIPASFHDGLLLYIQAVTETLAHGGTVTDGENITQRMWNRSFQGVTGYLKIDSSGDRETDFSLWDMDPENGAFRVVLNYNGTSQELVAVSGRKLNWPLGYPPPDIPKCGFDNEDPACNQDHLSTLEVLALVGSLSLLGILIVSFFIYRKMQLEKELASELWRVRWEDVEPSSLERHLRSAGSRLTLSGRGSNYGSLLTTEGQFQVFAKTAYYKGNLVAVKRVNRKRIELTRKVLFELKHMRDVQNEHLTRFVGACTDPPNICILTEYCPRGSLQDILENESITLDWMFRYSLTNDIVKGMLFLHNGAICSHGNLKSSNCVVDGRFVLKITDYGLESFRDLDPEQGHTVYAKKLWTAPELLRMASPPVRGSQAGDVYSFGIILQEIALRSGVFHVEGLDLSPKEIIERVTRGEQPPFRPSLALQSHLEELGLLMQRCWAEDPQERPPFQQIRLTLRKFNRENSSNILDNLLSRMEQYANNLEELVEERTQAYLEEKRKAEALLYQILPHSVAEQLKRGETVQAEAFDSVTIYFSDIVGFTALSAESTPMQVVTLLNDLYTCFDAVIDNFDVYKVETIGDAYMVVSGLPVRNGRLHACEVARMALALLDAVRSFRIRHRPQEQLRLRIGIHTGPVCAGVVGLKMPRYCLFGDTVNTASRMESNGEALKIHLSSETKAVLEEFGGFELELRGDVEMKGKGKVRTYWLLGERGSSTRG
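HEK293 cells stably expressing human Npr1 and cGMP GloSensor pGS-40F, loaded 2 h with 2% GloSensor reagent, given compound 30 min at room temperature. Luminescence read before and 20 min after 0.1 nM hNppA.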
NIH3T3 tox = kills NIH 3T3 cells; NIH 3T3 viability, CellTiter-Glo ATP luminescence, 48-72 h; Potency, µM (titrated, usually from 96.7 µM), without a hit: at the highest dose activity change, negative = cytotoxicity, hits mostly inhibitors; 94,000 tested, 4.3% active; AID 1345082; note: nearly all actives have a fitted effect of over 55% in size
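NIH 3T3 cells at 400 cells/well received 23 nL of compound by pintool and were incubated 48 or 72 h at 37 °C. Viability was read as ATP-coupled CellTiter-Glo luminescence.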
* = called active by the depositor; i = inactive; ? = inconclusive; . = not tested or not shown; [ ] = remark or other dose. An excerpt weighted towards active compounds, which were near 11% of everything screened. Unless noted, calls come from the whole dose curve; as a rule, active = well fitted curve in the direction sought with a large enough effect; inconclusive = small, poorly fitted or top-dose-only effect, or another doubt; inactive = no such curve, though single readings can be large; an effect the other way counts as inactive or inconclusive. % is set by controls: 0 for no effect and ±100 for the full control effect; potency is the fitted concentration of half-maximal effect.

SMILES | Luciferase inh | HEK cytotox | NPR1 antag | NIH3T3 tox
CCC1(N2CCN(C(=O)Cc3c[nH]c4ccccc34)CC2)CCN(S(C)(=O)=O)C1 (configuration not stated) | i | -7% | -16% | -22%
O=C1NC2(CCN(Cc3cccnc3)C2)COc2ccccc21 (configuration not stated) | i | 79µM* | 6%[70.6 µM] | 35µM*
Cc1nc(-c2cccs2)cc([C@H]2CN3CC[C@H]2C[C@@H]3CNC(=O)c2ccc(N(C)C)cc2)n1 | i | 35µM* | 1% | 22µM*
CCOC(=O)[C@H]1CN(C(=O)OCC(C)(C)C)[C@]2(C)C(=O)N(CCO)c3ccccc3[C@H]12 | . | ? | . | -5%[46.1 µM]
Cn1nc(C2CCCCC2)cc1[C@H]1CN2CC[C@H]1C[C@@H]2CNC(=O)NCc1ccccc1 | i | 79µM* | 1% | ?
COc1ccc(OC)c(S(=O)(=O)NC[C@H]2C[C@@H]3CCN2C[C@@H]3c2cc(-c3cccs3)nn2C)c1 | i | ? | -15% | 79µM*
Cc1ncsc1CN1CC(CO)C2(CCNCC2)C1 (configuration not stated) | i | -9% | 8% | -12%
CCOC(=O)[C@H]1CN([S+](=O)([O-])c2cccs2)[C@]2(C)C(=O)N(CCOC)c3ccccc3[C@H]12 | . | -18%[57.5 µM] | . | ?
Cc1ccccc1-c1ccc2n(c1=O)C[C@H]1C[C@@H]2CN(C(=O)CCC(=O)O)C1 | i | -9%[172 µM] | 3%[70.6 µM] | 1%[174 µM]
CN1CCN(C[C@H]2CN3CC[C@H]2C[C@@H]3CNS(=O)(=O)c2ccccc2)CC1 | i | -4%[172 µM] | 3%[70.6 µM] | -23%[174 µM]
COc1ccc(CNC[C@H]2C[C@@H]3CCN2C[C@@H]3c2cc(C3CCCCC3)nn2C)cc1 | i | 32µM* | 3%[70.6 µM] | 28µM*
CC(C)(C)CN1CCC2(CN[S+](=O)([O-])c3cccnc3O2)C1 (configuration not stated) | . | 2% | . | i
CC(=O)NC[C@H]1C[C@@H]2CCN1C[C@@H]2c1cc(-c2cccs2)nc(C)n1 | i | ? | -14%[70.6 µM] | ?
COc1cc2c(cc1OC1CCCC1)NC(=O)C21CCN(c2ncc(F)cn2)CC1 | i | 89µM* | -5%[70.6 µM] | 89µM*
CCOC(=O)[C@H]1CN(C(=O)NCc2ccccc2)[C@]2(C)C(=O)N(CCOC)c3ccccc3[C@H]12 | . | -5%[57.5 µM] | . | ?
O=C1Nc2ccccc2CNC12CCN(Cc1ccncc1)CC2 | . | i | . | 4%
COc1ccccc1NC(=O)Nc1ccc2n(c1=O)C[C@H]1C[C@@H]2CN(C(=O)C(=O)O)C1 | i | -1%[172 µM] | -1%[70.6 µM] | 0%[174 µM]
COc1ccc(NC(=O)NC[C@H]2C[C@@H]3CCN2C[C@@H]3CN2CCN(c3ccccc3OC)CC2)cc1 | i | 89µM* | -18% | ?
COc1cc2c(cc1Oc1cccc(N(C)C)c1)NC(=O)C21CCN(c2ncc(F)cn2)CC1 | i | -18% | -19% | ?
Cc1nc(-c2cccs2)cc([C@H]2CN3CC[C@H]2C[C@@H]3CNC(=O)c2ccco2)n1 | i | ? | -11%[70.6 µM] | ?
COc1ccc(C(=O)N2CCC3(CC2)c2nccn2-c2ccccc2CN3C)c(OC)n1 | i | ? | ? | -12%
O=c1ccc(-c2cccs2)c2n1C[C@H]1C[C@@H]2CN(S(=O)(=O)c2cccs2)C1 | i | -13%[172 µM] | -9%[70.6 µM] | -26%[174 µM]
O=C(Cc1c[nH]c2ncc(-c3cccnc3)cc12)N1CCN(Cc2ccccc2)CC1 | ? | ? | 1%[70.6 µM] | ?
O=C(c1ccccc1)N1C[C@@H]2C[C@H](C1)c1c(-c3cccnc3)ccc(=O)n1C2 | i | -27%[172 µM] | -4%[70.6 µM] | -26%[174 µM]
O=[S+]1([O-])NCC2(CCN(CC3CCCC3)C2)Oc2ncccc21 (configuration not stated) | . | i | . | ?
SMILES | Luciferase inh | HEK cytotox | NPR1 antag | NIH3T3 tox
CN1CCN(C(=O)Cc2c[nH]c3ncc(-c4cccc(OC(F)(F)F)c4)cc23)CC1 | i | ? | -1%[70.6 µM] | 79µM*
Cc1ccc(C(=O)N2CCC3(CC2)c2nccn2-c2ccccc2CN3CC(C)C)cc1F | i | 35µM* | -20% | 35µM*
Cc1nc(-c2ccccc2Br)cc([C@H]2CN3CC[C@H]2C[C@@H]3CNC(=O)Nc2ccccc2)n1 | ? | 79µM* | 0% | ?
COc1cc2c(cc1Oc1ccccc1)NC(=O)C21CCN(CC2CC2)CC1 | i | ? | -2%[70.6 µM] | 45µM*
CC(C)CN1Cc2ccccc2-n2ccnc2C12CCN(C(=O)C(C)C)CC2 | i | ? | -3% | -22%
Cc1ccc(-n2cccc2CC(=O)N2CCN(C3CCN(C)CC3)CC2)cc1 | i | -25% | 0% | -17%
CC(=O)NC[C@H]1C[C@@H]2CCN1C[C@@H]2c1cc(-c2ccc3ccccc3c2)nn1C | ? | 56µM* | 3%[70.6 µM] | 32µM*
COc1cc2c(cc1OCc1ccncc1)NC(=O)C21CCN(C(=O)c2cccnc2)CC1 | i | 4% | 1% | 35µM*
Cc1cc(C(F)(F)F)nn1CC(=O)N1[C@H]2CC[C@@H]1c1cnc(-c3ccc(F)cc3)nc1C2 | i | -6% | -3% | -20%
COc1cc2c(cc1OC1CCCC1)NC(=O)C21CCN(c2cnccn2)CC1 | i | 89µM* | -16%[70.6 µM] | ?
CC(C)CCN1CCCC2(CC(c3ccccn3)=NO2)C1 (configuration not stated) | . | -12%[172 µM] | . | -11%[138 µM]
CCc1cnc(N2CCC3(CC2)C(=O)Nc2cc(Oc4ccccc4)c(OC)cc23)nc1 | i | 45µM* | -16%[70.6 µM] | 40µM*
CCOC(=O)CCNC(=O)N1[C@H]2CC[C@@H]1c1cnc(-c3ccc(F)cc3)nc1C2 | . | ? | . | -21%
COc1ncc(-c2cc3c(cc2OC)C2(CCN(C(C)=O)CC2)C(=O)N3)cn1 | i | -9%[172 µM] | 3%[70.6 µM] | 45µM*
c1ccc(Nc2cc3c(cn2)CN(CC2CC2)CCN3)cc1 | 35µM* | 35µM* | 4%[70.6 µM] | ?
COc1cccc(CN2CCCCCCNC(=O)[C@@H]3CCC[C@@H]32)n1 | i | ? | -2% | -27%
O=C(CCc1nc2ccccc2s1)N1[C@H]2CC[C@@H]1c1cnc(-c3ccc(F)cc3)nc1C2 | i | 40µM* | 0.71µM* | -26%
COc1ccc(S(=O)(=O)NC[C@H]2C[C@@H]3CCN2C[C@@H]3CN2CCOCC2)cc1 | i | 0%[172 µM] | -2%[70.6 µM] | -1%[174 µM]
O=C(NC[C@H]1C[C@@H]2CCN1C[C@@H]2CN1CCN(c2ccc(F)cc2)CC1)Nc1cccc(F)c1 | i | 28µM* | -19% | 22µM*
Cc1nc(-c2ccc(N(C)C)cc2)cc([C@H]2CN3CC[C@H]2C[C@@H]3CNC(=O)C(C)(C)C)n1 | i | 56µM* | 1%[70.6 µM] | 89µM*
COCC1CN(C2CCC2)CC12CCN(Cc1cccnc1)CC2 (configuration not stated) | i | -3% | 0% | -13%
COc1cc2c(cc1CCc1ccccc1)N(C(=O)c1ccc3[nH]ccc3c1)CC21CCN(C(C)=O)CC1 | i | ? | -23% | ?
CCc1cnc(N2CCC3(CC2)C(=O)Nc2cc(OC4CCCC4)c(OC)cc23)nc1 | i | 79µM* | -1%[70.6 µM] | ?
Cc1nc(-c2ccc(N(C)C)cc2)cc([C@H]2CN3CC[C@H]2C[C@@H]3CNCc2cccc(C#N)c2)n1 | ? | 25µM* | -21% | 28µM*
